# Only some compounds are listed: those with a hit (about 19% of all), similar ones and a draw of the others.
# uPA surface inh: qHTS for Inhibitors of Cell Surface uPA Generation. cell surface uPA generation assay, qHTS. Potency, µM (highest dose often 38.3 µM), most hits filed as inhibitors. 330,000 tested, 0.31% active; active means well fitted inhibition curve with a large enough effect; inconclusive means small, poorly fitted or top-dose-only effect; inactive means no such curve, though single readings can be large or run the other way; tested in mouse RAW 264.7 cells; further: nearly all actives have a fitted effect of over 55% in size
# HT1080NT lethal: qHTS for induction of synthetic lethality in tumor cells producing 2HG: qHTS for the HT-1080-NT fibrosarcoma cell line; HT-1080-NT fibrosarcoma viability, CellTiter-Glo ATP luminescence, 48 h; Potency, µM (series often up to 46.1 µM), hits mostly cytotoxic; 360,000 tested, 1.6% active; AID 686970, 2013;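 further: NT is the 2HG producing partner of a matched IDH1 knockdown line; nearly all actives have a fitted effect of over 55% in size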
#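 A 48-hour cytotoxicity screen used HT-1080-NT cells plated 2 hours before compound delivery. ATP-based CellTiter-Glo luminescence measured viability, normalized to DMSO and no-cell controls.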
# HT1080 IDH1KD tx: qHTS for induction of synthetic lethality in tumor cells producing 2HG: qHTS for the HT-1080-IDH1KD cell line. HT-1080 IDH1 knockdown viability, ATP luminescence, 48 h. 360,000 tested, 2% active. Potency, µM (top dose mostly 46.1 µM), hits mostly cytotoxic
#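 IDH1KD HT-1080 cells, 750/well, RPMI + 5% FBS; compound pinned after 2 h settling; 48 h, 37 °C; CellTiter-Glo luminescence; % activity normalised to DMSO and no-cell wells; curves fitted, classed by r2 and efficacy.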
# TDP1 cell CPT: qHTS for Inhibitors of human tyrosyl-DNA phosphodiesterase 1 (TDP1): qHTS in cells in presence of CPT | chicken DT40 Tdp1-/-;hTDP1 cells + 20 nM CPT, ATP luminescence, 48 h | Potency, µM (series often up to 46.2 µM), actives largely listed as inhibitors | 420,000 tested, 12% active; further: nearly all actives have a fitted effect of over 55% in size
#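 Chicken DT40 Tdp1-/- cells complemented with human TDP1, 400 cells/well, exposed to compounds plus 20 nM camptothecin for at least 48 h at 37 C; viability read as ATP content by CellTiter-Glo luminescence.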
# DT40 TDP1 no CPT: qHTS for Inhibitors of human tyrosyl-DNA phosphodiesterase 1 (TDP1): qHTS in cells in absence of CPT; DT40 Tdp1-/- hTDP1 cells, no CPT, ATP luminescence, 48 h; Potency, µM (top dose mostly 46.2 µM), usual class: inhibitors; 420,000 tested, 15% active; AID 686978, 2013; further: nearly all actives have a fitted effect of over 55% in size
#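 Compound effects on proliferation are scored in DT40 Tdp1-/-;hTDP1 cells in the absence of CPT. ATP levels (CellTiter-Glo luminescence) are recorded after a ≥48 hr, 37 °C incubation.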
# IL-1B inflam inh: qHTS for Inhibitors of Inflammasome Signaling: IL-1-beta AlphaLISA Primary Screen. THP-1 LPS/ATP IL-1B secretion, AlphaLISA, 16 h; hits give low values. activity change, % at 57.5 µM. 360,000 tested, 4.7% active. AID 743279, 2014; in the data active means activity change below about -50%; inconclusive means mostly about -30% to -49%
#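 THP-1 cells pretreated 1 hr with compounds (up to 57.5 uM final), then stimulated with LPS (250 ng/mL final) plus ATP (1.25 mM final); secreted IL-1B measured by AlphaLISA after 16 hr, decreased signal indicating inhibition.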
# A number is an active result; – = inactive; ? = inconclusive; · = not tested or not shown; [ ] = dose if it differs, or a comment. Unless noted, the call rests on the fitted dose curve; in most records, active means well fitted curve in the direction sought with a large enough effect; inconclusive means small, poorly fitted or top-dose-only effect, or another doubt; inactive means no such curve, though single readings can be large; an effect the other way counts as inactive or inconclusive.
SMILES,uPA surface inh,HT1080NT lethal,HT1080 IDH1KD tx,TDP1 cell CPT,DT40 TDP1 no CPT,IL-1B inflam inh
Cc1ccsc1/C=C(\C(=O)c1ccc(OC(C)C)cc1)c1nc2ccccc2o1,–,–,–,16µM,18µM,-67
COc1cc(/C=N/NC(=O)c2cccc(NC(=O)c3ccccc3)c2)ccc1O,–,–,–,–,?,?
CC1CC(NC(=O)c2c(O)nc3sccn3c2=O)CC(C)(C)C1 (configuration not stated),–,–,–,?,?,–
NC1=NC(=O)/C(=C\c2cc([N+](=O)[O-])ccc2Cl)S1,?,–,–,–,?,–
COc1ccc(CCN2CCCn3c2nc2c3c(=O)n(CC(N)=O)c(=O)n2C)cc1OC,–,–,–,–,–,–
Nc1c(N(Cc2ccccc2)C(=O)COc2cccc(Cl)c2)c(=O)[nH]c(=O)n1Cc1ccccc1,–,–,–,20.6µM,?,–
COc1cccc(-c2cc(C(=O)Nc3nc4ccccc4s3)c3ccccc3n2)c1,–,?,?,16.4µM,25.9µM,–
O=C(CN1CCN(Cc2ccccc2)CC1)Nc1cccc(S(=O)(=O)N2CCCCCC2)c1,–,–,?,?,?,-69
CC(C)c1ccc(-c2noc(SCC(=O)N3CCCCC3)n2)cc1,·,·,·,?,12µM,·
Nc1ncnc2[nH]c(=O)[nH]c12,·,·,·,–,–,·
CCOC(=O)C1CCCN(C(=O)c2cc(C)n(C(C)(C)C)n2)CC1 (configuration not stated),·,–,–,–,–,–
Cc1ccccc1C(=O)NCC(c1ccc(N(C)C)cc1)N1CCCC1 (configuration not stated),·,·,·,–,–,·
Nc1nc2ccccc2n1/N=C/c1ccc(-c2ccccc2)o1,–,–,–,?,16µM,–
Cc1sc2ncn(CC(=O)N3CCN(c4cccc(Cl)c4)CC3)c(=O)c2c1S(=O)(=O)N1CCC(C)CC1,·,·,·,?,23µM,·
Cc1ccc(C2C3=C(CC(C)(C)CC3=O)NC3=C2C(=O)c2ccccc23)cc1 (configuration not stated),–,?,–,20.6µM,18.4µM,-57.3
CCOc1ccc(CN2CCN(c3ncnc4scc(-c5ccccc5)c34)CC2)cc1,–,–,–,?,8.2µM,–
CCNC(=O)C1CCCN(C(=O)c2ccc(C(F)(F)F)cc2)CC1 (configuration not stated),·,–,–,–,–,–
CCOc1cc(N2CCOCC2)c(OCC)cc1NC(=O)CN1C(=O)NC(C)(c2ccc(OC)cc2)C1=O (configuration not stated),–,–,–,–,–,–
COc1cc(C(=O)N2CCc3c([nH]c4ccccc34)C2c2ccccc2)cc(OC)c1OC (configuration not stated),·,·,·,7.31µM,6.51µM,·
CCC(=O)N1c2ccccc2NC2=C(C(=O)CC(C)(C)C2)C1c1ccc(O)c(OC)c1 (configuration not stated),–,–,–,–,–,–
CC(NC(=O)c1cc(F)c(F)cc1Cl)C1CC2CCC1C2 (configuration not stated),–,–,–,–,?,–
O=C(c1ccc(S(=O)(=O)N2CCCCCC2)cc1)N1CCN(Cc2ccccc2)CC1,–,–,–,–,–,?
COc1ccc(CNc2ccc(Br)cc2)cc1,–,–,–,?,–,–
O=c1c2ccccc2n2nnnc2n1-c1ccccc1,–,–,–,–,–,–
COc1ccc(NC(=O)Cc2csc(NC(=O)Nc3ccccc3OC)n2)c(OC)c1,–,–,–,?,13µM,–
SMILES,uPA surface inh,HT1080NT lethal,HT1080 IDH1KD tx,TDP1 cell CPT,DT40 TDP1 no CPT,IL-1B inflam inh
COc1ccc(NC(=O)CSc2n[nH]c(N)n2)c([N+](=O)[O-])c1,·,–,–,–,–,–
CCCCCCC(O)(c1ccccc1)C(CN1CCOCC1)c1ccccc1 (configuration not stated),–,–,–,18µM,23µM,–
CCc1ccc(-n2nc(C)c3c(C)cc(=O)n(CC(=O)NCc4ccc(C)cc4)c32)cc1,·,·,·,–,?,·
NCCCCc1cn(CC(=O)N2CCNCC2)nn1,–,–,–,–,–,–
COc1ccc(C(=O)/C=C/c2cc(OC)c(O)c(OC)c2)c(F)c1,–,?,?,?,16µM,-100
O=C(Nc1ccc(Cl)cc1)C1Cc2c(-c3ccccc3)ccnc2O1 (configuration not stated),·,–,–,?,?,-78.6
COc1ccc(Cn2c(CO)cnc2SCc2ccc(F)cc2)cc1,·,·,·,?,18.4µM,·
Cc1ccc(NC(=O)c2ccc(CNS(=O)(=O)c3ccc4c(c3)C(C)(C)C(=O)N4C)cc2)cc1F,·,·,·,16µM,15µM,·
COc1ccc(C(=O)C[n+]2cc(-c3ccc(OC)cc3)n3c2CCCC3)cc1,?,–,?,9.2µM,6.5µM,–
C[C@H](c1ccccc1)N1C[C@H](COCc2ccccc2)Oc2cc(N3CC[C@@H](N(C)C)C3)ccc2S1(=O)=O,·,–,–,–,–,–
COc1cccc(C=NNC(=S)NN=Cc2cccc(OC)c2OC)c1OC,–,–,–,4.6µM,4.1µM,–
O=C1NC(=O)[C@H]2[C@@H]1[C@@H]1C=C[C@H]2C1,·,·,·,–,–,·
O=C(OCc1ccccc1)N1CCC2CC1c1cc(/C=C/CCCSc3ncccn3)ccc12 (configuration not stated),·,–,–,?,23µM,–
O=c1c2sc3ccccc3c2n(Cc2cccc(Cl)c2)c(=O)n1Cc1ccco1,·,·,·,21µM,23µM,·
CC1(C)CC(=O)C2=C(C1)NC1=C(C(=O)c3ccccc31)C2c1ccc(Cl)cc1 (configuration not stated),–,–,18.4µM,?,?,-54.2
O=C1CC(Sc2nnnn2C2CCCCC2)C(=O)N1c1ccccc1 (configuration not stated),?,?,5µM,2.9µM,4.1µM,–
COCCNc1nc(NCc2cc(-c3ccc(OC)cc3)no2)c2sccc2n1,·,?,13µM,?,18µM,?
CN(C)C(CNC(=O)c1ccc(Cl)c(S(=O)(=O)N2CCCCCC2)c1)c1ccccc1 (configuration not stated),?,–,–,?,?,-59
Fc1ccc(-n2nc(-c3ccccc3)c3cnc4ccccc4c32)cc1Cl,·,·,·,–,–,·
